Results reported in the supplement of paper PMC12645437, “Orthogonal IMiD-Degron Pairs Induce Selective Protein Degradation in Cells” (ACS Chemical Biology, 2025).
Over roughly 8,300 sequences, “log2 fold change of degron read counts, EGFP-low vs EGFP+ sorted cells (limma voom), compound-induced degradation” has its median near -1.1; the highest 2% begin near 3.2. The sample holds the highest values, similar sequences and a random draw of the others, so the mix is not that of the screen.

Biological target: T1, CRBN, Q96SW2
T1 chain: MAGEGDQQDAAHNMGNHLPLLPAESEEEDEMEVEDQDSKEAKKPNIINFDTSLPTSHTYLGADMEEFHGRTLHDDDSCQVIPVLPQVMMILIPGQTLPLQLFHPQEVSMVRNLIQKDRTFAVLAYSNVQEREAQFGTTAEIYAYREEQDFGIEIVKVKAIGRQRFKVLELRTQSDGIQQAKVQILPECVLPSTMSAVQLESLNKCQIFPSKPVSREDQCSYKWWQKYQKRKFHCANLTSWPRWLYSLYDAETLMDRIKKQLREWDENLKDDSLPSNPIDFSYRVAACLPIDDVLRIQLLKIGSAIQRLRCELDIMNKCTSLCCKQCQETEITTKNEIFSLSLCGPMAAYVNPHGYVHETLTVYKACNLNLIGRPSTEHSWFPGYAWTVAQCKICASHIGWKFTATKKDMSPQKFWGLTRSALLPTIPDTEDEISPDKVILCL
Test: log2 fold change of degron read counts, EGFP-low vs EGFP+ sorted cells (limma voom), compound-induced degradation; higher = more compound-induced degradation of the degron-EGFP fusion; degrons are variants of IKZF1/3 zinc finger 2; compound dose not given here
Details: Jurkat, 18 h

[1] = compound: compound 19 (5-tert-butyl-thalidomide)
[2] = compound: compound 22 (5-morpholino-thalidomide)
[3] = compound: compound 33 (diphenyl IMiD analogue)
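Also: pooled lentiviral library of zinc finger degron-EGFP fusions in mCherry-positive Jurkat cells, FACS-sorted after compound exposure, with degron abundance counted by next-generation sequencing.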

B1: 46F_47N_49S_50V_52G_53H_54V_55F_67L_, Q9UKT9 (peptide)
chain: FNCSVCGHVFTQKGNLLRHIKL
log2 fold change of degron read counts [1]: -2.33 | log2 fold change of degron read counts [2]: -2.79 | log2 fold change of degron read counts [3]: -2.91 | log2 fold change of degron read counts (compound: thalidomide): -2.16

B2: 46F_47G_49D_50I_52G_53A_54L_55F_67L_, Q9UKT9 (peptide)
chain: FGCDICGALFTQKGNLLRHIKL
log2 fold change of degron read counts [1]: 0.711 | log2 fold change of degron read counts [2]: -0.455 | log2 fold change of degron read counts [3]: 0.626 | log2 fold change of degron read counts (compound: thalidomide): -1.25

B3: 46F_47E_49P_50I_52G_53R_54E_55F_67L_, Q9UKT9 (peptide)
chain: FECPICGREFTQKGNLLRHIKL
log2 fold change of degron read counts [1]: -3.21 | log2 fold change of degron read counts [2]: -2.49 | log2 fold change of degron read counts [3]: -0.551 | log2 fold change of degron read counts (compound: thalidomide): 0.22

B4: 46F_47F_49D_50V_52G_53A_54M_55F_67L_, Q9UKT9 (peptide)
chain: FFCDVCGAMFTQKGNLLRHIKL
log2 fold change of degron read counts [1]: 1.26 | log2 fold change of degron read counts [2]: 0.949 | log2 fold change of degron read counts [3]: -0.289 | log2 fold change of degron read counts (compound: thalidomide): -2.16

B5: 46L_47C_49P_50I_52G_53F_54E_55C_67L_, Q9UKT9 (peptide)
chain: LCCPICGFECTQKGNLLRHIKL
log2 fold change of degron read counts [1]: 0.863 | log2 fold change of degron read counts [2]: 1.38 | log2 fold change of degron read counts [3]: 1.36 | log2 fold change of degron read counts (compound: thalidomide): 2.2

B6: 46L_47Y_49E_50I_52G_53F_54C_55C_67L_, Q9UKT9 (peptide)
chain: LYCEICGFCCTQKGNLLRHIKL
log2 fold change of degron read counts [1]: 3.35 | log2 fold change of degron read counts [2]: 3.28 | log2 fold change of degron read counts [3]: 3.07 | log2 fold change of degron read counts (compound: thalidomide): 1.36

B7: 46L_47V_49E_50I_52G_53F_54C_55C_67L_, Q9UKT9 (peptide)
chain: LVCEICGFCCTQKGNLLRHIKL
log2 fold change of degron read counts [1]: 1.06 | log2 fold change of degron read counts [2]: 1.69 | log2 fold change of degron read counts [3]: 1.86 | log2 fold change of degron read counts (compound: thalidomide): 2.44

B8: 46L_47C_49E_50I_52G_53F_54C_55C_67L_, Q9UKT9 (peptide)
chain: LCCEICGFCCTQKGNLLRHIKL
log2 fold change of degron read counts [1]: 0.944 | log2 fold change of degron read counts [2]: 0.646 | log2 fold change of degron read counts [3]: 1.13 | log2 fold change of degron read counts (compound: thalidomide): 1.21

B9: 46L_47W_49E_50I_52G_53F_54C_55C_67L_, Q9UKT9 (peptide)
chain: LWCEICGFCCTQKGNLLRHIKL
log2 fold change of degron read counts [1]: 2.9 | log2 fold change of degron read counts [2]: 3.31 | log2 fold change of degron read counts [3]: 2.14 | log2 fold change of degron read counts (compound: thalidomide): 0.752

B10: 46L_47D_49E_50I_52G_53F_54C_55C_67L_, Q9UKT9 (peptide)
chain: LDCEICGFCCTQKGNLLRHIKL
log2 fold change of degron read counts [1]: -1.71 | log2 fold change of degron read counts [2]: -2.74 | log2 fold change of degron read counts [3]: -1.75 | log2 fold change of degron read counts (compound: thalidomide): -1.36

B11: 46L_47N_49E_50I_52G_53F_54C_55C_67L_, Q9UKT9 (peptide)
chain: LNCEICGFCCTQKGNLLRHIKL
log2 fold change of degron read counts [1]: 0.295 | log2 fold change of degron read counts [2]: -0.862 | log2 fold change of degron read counts [3]: -1.01 | log2 fold change of degron read counts (compound: thalidomide): -0.716

B12: 46L_47A_49E_50I_52G_53F_54C_55C_67L_, Q9UKT9 (peptide)
chain: LACEICGFCCTQKGNLLRHIKL
log2 fold change of degron read counts [1]: 2.01 | log2 fold change of degron read counts [2]: 0.96 | log2 fold change of degron read counts [3]: -0.0283 | log2 fold change of degron read counts (compound: thalidomide): -0.106

B13: 46L_47S_49E_50I_52G_53F_54C_55C_67L_, Q9UKT9 (peptide)
chain: LSCEICGFCCTQKGNLLRHIKL
log2 fold change of degron read counts [1]: 1.68 | log2 fold change of degron read counts [2]: 1.58 | log2 fold change of degron read counts [3]: 0.957 | log2 fold change of degron read counts (compound: thalidomide): 0.73

B14: 46L_47F_49E_50I_52G_53F_54C_55C_67L_, Q9UKT9 (peptide)
chain: LFCEICGFCCTQKGNLLRHIKL
log2 fold change of degron read counts [1]: 3.37 | log2 fold change of degron read counts [2]: 3.39 | log2 fold change of degron read counts [3]: 2.01 | log2 fold change of degron read counts (compound: thalidomide): 1.32
